# Compound activity: PubChem BioAssay, National Center for Advancing Translational Sciences (NCATS)
# PKM2 inhibitor: qHTS Assay for Inhibitors of Human Muscle isoform 2 Pyruvate Kinase. Pyruvate kinase PKM (Homo sapiens), P14618. purified PKM2, ATP generation, Kinase-Glo luminescence. Potency, µM (titrated, usually from 57.5 µM), for the others: top-dose activity change, negative = inhibition, most hits filed as inhibitors. 260,000 compounds, 0.058% hits. AID 1634, 2009; active = well fitted inhibition curve with a large enough effect; note: nearly all actives have a fitted effect of over 60% in size
# Target sequence (P14618 whole entry, looked up, canonical isoform): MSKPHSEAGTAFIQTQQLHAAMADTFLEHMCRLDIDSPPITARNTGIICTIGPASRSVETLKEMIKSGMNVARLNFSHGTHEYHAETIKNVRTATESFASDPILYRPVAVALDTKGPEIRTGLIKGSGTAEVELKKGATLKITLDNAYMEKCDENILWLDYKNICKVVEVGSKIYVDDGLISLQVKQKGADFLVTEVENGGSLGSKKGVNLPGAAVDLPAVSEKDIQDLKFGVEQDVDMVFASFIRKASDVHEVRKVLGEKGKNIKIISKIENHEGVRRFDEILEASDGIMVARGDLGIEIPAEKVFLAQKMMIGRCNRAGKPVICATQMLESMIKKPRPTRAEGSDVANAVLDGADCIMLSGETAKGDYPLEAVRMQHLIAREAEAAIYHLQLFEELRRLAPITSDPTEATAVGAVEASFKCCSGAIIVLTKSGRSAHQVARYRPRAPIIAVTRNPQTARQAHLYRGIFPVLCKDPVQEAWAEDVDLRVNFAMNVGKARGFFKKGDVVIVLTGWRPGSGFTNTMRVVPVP
#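 Coupled luciferase luminescence (Kinase-Glo) detects ATP generated from 0.1 mM ADP and 0.5 mM PEP in imidazole buffer pH 7.2 with KCl, MgCl2; 1 h at room temperature. Enzyme at intermediate activity; normalized to uninhibited and no-enzyme controls.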
# * = called active by the depositor; [ ] = remark or other dose. The sample as a whole holds a higher share of hits than the screen did. Potency is the fitted concentration of half-maximal effect.
SMILES,PKM2 inhibitor
O=C(NCCN1C(=O)S/C(=C\c2cccnc2)C1=O)C1=NN(c2ccccc2)C(=O)CC1,30.1%
COc1ccc(C(=O)NCCN2C(=O)S/C(=C\c3cccnc3)C2=O)cc1[N+](=O)[O-],96.9%
O=C(c1ccc([N+](=O)[O-])cc1)N1C=CC(C(F)(F)F)=NCC1,-1.6%
CSCCCNC(=S)N1CCN(S(=O)(=O)c2cccc(C(F)(F)F)c2)CC1,33.1%
O=C(Nc1nnc(SCc2ccc(F)cc2)s1)C1CC(=O)N(Cc2ccccc2)C1 (configuration not stated),66.0%
Cn1c(CCNS(=O)(=O)c2ccccc2)nc2cc([N+](=O)[O-])ccc21,54.0%
O=C(Nc1ccccn1)c1cc2ccccc2o1,12.6µM*
Cc1cc(C)nc(N2CCN(S(=O)(=O)c3ccc(F)cc3)CC2)n1,41.4%
Cc1cc(C)c2c(N)c(-c3nc4ccccc4[nH]3)sc2n1,54.7%
O=C(/C=C\c1ccc(-c2ccccc2)o1)c1ccccc1,35.1%
O=C(Nc1ccc(NC(=S)NC(=O)c2cccs2)cc1)c1ccco1,107.8%
COc1ccc(N2Cc3ccccc3C2=O)cc1,14.1µM*
CCCCC1=CC2=C(c3ccco3)C(=O)C(C)(OC(=O)c3ccc(OC)cc3)C(=O)C2=CN1C1CCCCC1 (configuration not stated),42.9%[11.5 µM]
Cc1ccc(-c2nn(-c3ccccc3)cc2CN(Cc2ccccc2)C(=O)c2ccco2)o1,60.7%
S=C(Nc1ccccc1)N1CCN(C(=S)c2ccccc2)CC1,36.2%
COc1ccc(S(=O)(=O)N(C(C)=O)c2ccc(OC(C)=O)c3ccccc23)cc1[N+](=O)[O-],38.2%
Cc1c(C(=O)OCc2ccccc2)nnn1-c1nonc1N,36.3%
COc1ccccc1C(=O)Nc1ncc2c(n1)CC(c1ccco1)CC2=O (configuration not stated),46.2%
Nc1nc(-c2ccccc2)cn1N,77.8%
CC(C)(C)c1csc(Sc2ccc([N+](=O)[O-])cn2)n1,31.2%
CCOC(=O)C(CCCCC(NC(C)=O)(C(=O)OCC)C(=O)OCC)(NC(C)=O)C(=O)OCC,-2.8%
Cc1nn(C)c(Sc2ccccc2N)c1[N+](=O)[O-],91.9%
c1ccc(C2=NNC(=NC3CC3)SC2)cc1,14.1µM*
Cc1ccc(CC2CC(=O)N(Cc3ccco3)C2=O)cc1 (configuration not stated),30.3%
Cc1ccc(N(CC(=O)NC(C)(C)C)C(=O)CS(=O)CC(=O)Nc2ccc3c(c2)OCO3)cc1 (configuration not stated),6.9%
SMILES,PKM2 inhibitor
Cc1cc(NC(=O)CSc2nc(N)c(NC(=O)c3ccco3)c(=O)[nH]2)no1,76.9%
CCOC(=O)Cn1c(=O)oc2cc(S(=O)(=O)N3CCc4ccccc43)ccc21,40.5%
CCOC(=O)C1=C(Cc2ccc(C)cc2)C(=O)c2ccccc2C1=O,40.2%
Cc1ccc2c(c1)C(N1CCCC1=O)CC(c1ccco1)N2 (configuration not stated),14.1µM*
COc1ccc(-n2c(=S)[nH]c3ncccc3c2=O)cc1,-0.3%
O=C(NCc1ccco1)c1ccc2nc3sc4c(c3c(=O)n2c1)CCCC4,32.7%
O=C1CC(Sc2ccc(Cl)cc2)C(=O)N1c1ccc2c(c1)OCCO2 (configuration not stated),40.0%
COc1ccc(N2C(=O)CC(Sc3nnc(-c4ccccc4F)n3C)C2=O)cc1 (configuration not stated),49.8%
CCCCn1c(SCC(=O)c2ccc3c(c2)NC(=O)CO3)nc2cc(S(N)(=O)=O)ccc21,40.0%
COc1ccc(S(=O)(=O)N2CCN(C(=O)C3CCCO3)CC2)cc1 (configuration not stated),48.5%
C=CCn1c(SCc2nc3ccccc3c(=O)[nH]2)nc2scc(C3CC3)c2c1=O,64.3%
CC(C)(C)c1ccc(C(=O)c2c[nH]c(C(=O)O)c2)cc1,176.3%
Cc1ccc2nc(-c3ccccc3)cn2c1,14.1µM*
N/C(=N/OC(=O)c1ccccc1F)c1nonc1N,15.8µM*
O=C(NCc1ccccc1Cl)C1CCN(S(=O)(=O)c2cccs2)CC1,100.7%
CC(=O)Oc1cc2c(C(=O)NCc3ccncc3)c(C)oc2c2ccccc12,42.8%
CN(C)c1ccc(N/C=C/C(=O)c2ccco2)cc1,14.1µM*
Cc1ncsc1C(=O)O,51.7%
O=C1CNC(=S)N1CCc1ccc(O)c(O)c1,45.4%
Clc1ccc(C2=NNC(=NCc3ccc4c(c3)OCO4)SC2)cc1,59.3%
Cc1ccc(-c2cc3c(nn2)-c2ccccc2C3=O)cc1,12.6µM*
COc1ccccc1C(=O)Nc1nc2ccccc2[nH]1,15.8µM*
CCCCNS(=O)(=O)c1ccc2nc(SCC(=O)c3ccccc3OC)[nH]c2c1,32.0%
C=CCNC(=O)/C(C#N)=C/c1ccc(OS(=O)(=O)c2ccc(C)cc2)c(OC)c1,36.9%
CC(C)N1C(=O)c2ccccc2N(Cc2ccccc2)S1(=O)=O,-5.8%
O=C(NCc1cccs1)c1cc2ccccc2o1,-0.3%
NC(=O)c1ccccc1N/C=C/C(=O)c1ccccc1,11.2µM*
Fc1ccccc1-c1nc2ccccc2[nH]1,31.6µM*
N#C/C(=C/Nc1ccccc1C(=O)O)C(N)=O,-7.9%
